# Reference: publication PMC5540273 (PLoS ONE, 2017)
# System: PAK2
# Details: concentration: 1 μM, replicates: in singlicate; n = 1
# 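Further: KINOMEscan kinase panel screen.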
row,SMILES,%Inh
1,CCn1c(-c2ccoc2)nc2cnccc21 [SB-733887],19%
2,CCS(=O)c1ccc(-c2coc3ccc(-c4nnc(C)o4)cc23)cc1 (stereo not drawn),0%
3,Nc1ncnc2c1ncn2-c1ccc(Cl)cc1 [AH2635],0%
4,O=c1cc(N2CCOCC2)nc2n(Cc3ccc(F)c(Cl)c3)ccn12 [GSK2297099],5%
5,COc1ccc(CNC(=O)NC2CCN(c3ccnc(Nc4ccc(F)cc4)n3)C2)cc1 (stereo not drawn) [GSK1379706],0%
6,COc1cc(Nc2ccnc3ccc(C(F)(F)F)cc23)cc(OC)c1OC [GW577382],0%
7,O=C(Nc1n[nH]c2nc(-c3ccccc3)c(Br)cc12)C1CC1 [SB-708998],10%
8,Nc1n[nH]c2nnc(-c3ccccc3)c(-c3ccccc3)c12 [GW554060],0%
9,CCc1nc(-c2cccc(C)c2)c(-c2ccncc2)s1,16%
10,O=C(NCCNc1ccnc(Nc2ccc(F)cc2)n1)Nc1ccc2c(c1)OCO2 [GSK1379882],0%
11,Fc1cccc(CSc2nnc(-c3ccc4c(c3)CCO4)o2)c1,62%
12,Cn1c(=O)c(F)c(Nc2ccc(I)cc2F)c2c(=O)n(OC[C@H](O)CO)cnc21,7%
13,COc1cc(Nc2nccc(N3CCC(NC(=O)C4COc5ccccc5O4)C3)n2)cc(OC)c1OC (stereo not drawn) [GSK1379761],0%
14,CCC(=O)c1c(-c2ccccc2)c2cc(Cl)ccc2c(=O)n1Cc1cc(S(C)(=O)=O)n(CCC(C)(C)O)n1,8%
15,Nc1ncnc2c1ncn2-c1cccc(F)c1 [SKF-97560],0%
